In PubChem BioAssay AID651592 (Sanford-Burnham Center for Chemical Genomics, 2012) one finds outcome data, which are given here for 34 compounds.

Calls of active or inactive are those of the source.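 How the source made its calls: active means NF-kB reporter IC50 at most 10 µM, IL-8 IC50 within fivefold of it with bacterial filtrate but not with TNF-alpha; inactive means the rest.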

For the test, the target named is Interleukin-8 (Homo sapiens) (UniProt P10145). Put plainly: inhibitors of NFkB activation in CF airway cells, SAR follow-up, KKLEB cells, panel, IL8 HTRF, NFkB-GFP (AID 651592).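 Further: immortalized cystic fibrosis airway epithelial KKLEB cells with an NF-kB GFP reporter.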 The note with it: PAF/TNFa-induced NFkB-GFP / IL8 HTRF, mean of runs. For orientation: Time-resolved FRET reads energy transfer from a long-lived donor to a nearby acceptor.
Sequence of Interleukin-8 (Homo sapiens) (P10145 whole entry, looked up): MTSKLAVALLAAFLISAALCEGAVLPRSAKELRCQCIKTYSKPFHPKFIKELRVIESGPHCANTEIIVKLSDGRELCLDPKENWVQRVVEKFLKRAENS
On to `O=C(Nc1ccc(N2CCN(C(=O)c3ccc(F)cc3)CC2)cc1)c1ccccc1`, for which the compound was classed as active.
Then `CCOc1ccc(NCc2cc3c(-c4ccc(OC)c(OC)c4)nn(-c4ccccc4)c3[nH]c2=O)cc1`, with “active”; and `O=C(Nc1ccc(N2CCN(C(=O)c3ccc(F)cc3)CC2)cc1)c1cc(Br)cc(Br)c1`, with “active”; and `CCOc1ccc(NCc2cc3c(C)nn(-c4ccccc4)c3[nH]c2=O)cc1`, with “active”.
Then `O=C(Nc1ccc(N2CCN(C(=O)c3ccccc3Cl)CC2)cc1)c1cncc(Br)c1`, with “active”.
The same measure for `O=C(Nc1ccc(N2CCN(C(=O)c3ccccc3)CC2)cc1)c1cc(Br)cc(Br)c1`: “active”.
For `CCOc1ccc(NCc2cc3c(C(C)(C)C)nn(-c4ccc(Cl)cc4)c3[nH]c2=O)cc1`, the outcome was active.
The same measure for `O=C(Nc1ccc(N2CCN(C(=O)c3ccccc3F)CC2)cc1)c1cccc(Br)c1`: “active”; for `O=C(Nc1ccc(N2CCN(C(=O)c3ccc(F)cc3)CC2)cc1)c1cncc(Br)c1`: “active”; for `O=C(Nc1ccc(N2CCN(C(=O)c3ccccc3)CC2)cc1)c1cncc(Br)c1`: “active”.
Then `O=C(Nc1ccc(N2CCN(C(=O)c3ccccc3Cl)CC2)cc1)c1cccc(Br)c1`, with “active”.
Consider `O=C(Nc1ccc(N2CCN(C(=O)c3ccccc3)CC2)cc1)c1cccc(Br)c1`, for which the call was active.
Then `O=C(Nc1ccc(N2CCN(C(=O)c3ccccc3F)CC2)cc1)c1cc(Br)cc(Br)c1`, with “active”.
With `O=C(Nc1ccc(N2CCN(C(=O)c3ccccc3Cl)CC2)cc1)c1ccccn1`, the compound was called active.
The same measure for `O=C(Nc1ccc(N2CCN(C(=O)c3ccc(F)cc3)CC2)cc1)c1cccnc1`: “active”.
`O=C(Nc1ccc(N2CCN(C(=O)c3ccccc3)CC2)cc1)c1ccccc1`: the call was active.
`CCOc1ccc(NCc2cc3c(C(C)(C)C)nn(-c4ccccc4)c3[nH]c2=O)cc1`: the result was active.
Regarding `O=C(Nc1ccc(N2CCN(C(=O)c3ccccc3)CC2)cc1)c1ccncc1`, the outcome was active.
Then `O=C(Nc1ccc(N2CCN(C(=O)c3ccccc3F)CC2)cc1)c1ccncc1`, with “active”; and `O=C(Nc1ccc(N2CCN(C(=O)c3ccc(F)cc3)CC2)cc1)c1ccccn1`, with “active”; and `O=C(Nc1ccc(N2CCN(C(=O)c3ccccc3Cl)CC2)cc1)c1ccccc1`, with “inactive”.
Then `O=C(Nc1ccc(N2CCN(C(=O)c3ccccc3F)CC2)cc1)c1ccccn1`, with “active”.
The same measure for `O=C(Nc1ccc(N2CCN(C(=O)c3ccccc3)CC2)cc1)c1cccnc1`: “active”; for `O=C(Nc1ccc(N2CCN(C(=O)c3ccccc3F)CC2)cc1)c1cccnc1`: “active”.
Consider `CCOc1ccc(NCc2cc3c(-c4ccc(F)cc4)nn(-c4ccccc4)c3[nH]c2=O)cc1`, for which the outcome was active.
Then `O=C(Nc1ccc(N2CCN(C(=O)c3ccccc3)CC2)cc1)c1ccccn1`, with “active”; and `O=C(Nc1ccc(N2CCN(C(=O)c3ccccc3F)CC2)cc1)c1ccccc1`, with “active”.
The same measure for `O=C(Nc1ccc(N2CCN(C(=O)c3ccccc3Cl)CC2)cc1)c1cc(Br)cc(Br)c1`: “active”; for `Cc1ccc(CNCc2cc3c(C(C)(C)C)nn(-c4ccccc4)c3[nH]c2=O)cc1`: “active”; for `O=C(Nc1ccc(N2CCN(C(=O)c3ccccc3Cl)CC2)cc1)c1cccnc1`: “active”.
Then `O=C(Nc1ccc(N2CCN(C(=O)c3ccccc3Cl)CC2)cc1)c1ccncc1`, with “active”; and `O=C(Nc1ccc(N2CCN(C(=O)c3ccc(F)cc3)CC2)cc1)c1cccc(Br)c1`, with “active”; and `Cc1ccc(NCc2cc3c(C(C)(C)C)nn(-c4ccccc4)c3[nH]c2=O)cc1`, with “active”.
As for `O=C(Nc1ccc(N2CCN(C(=O)c3ccc(F)cc3)CC2)cc1)c1ccncc1`, the compound was classed as active.
